According to PMC7819943, “Rice protein-binding microarrays: a tool to detect cis-acting elements near promoter regions in rice”:
In all, about 35,000 sequences were measured (“fluorescence intensity (a.u.)”: median about 10,000, highest 2% from about 52,000 on). The list comes from a sample in which the highest values are over-represented; it also holds similar and randomly drawn sequences.

These sequences were tested against T1, OsWOX13 (Oryza sativa, UniProt Q5QMM3 1-267) (assay: protein-binding microarray (RPBM); PBS, 2% BSA, 51.3 ng/ul salmon testes DNA, 50 uM zinc acetate, 200 nM TF, 25 C, 1 h; high values mean tight binding). Settings: protein: recombinant; tags: N-terminal polyhistidine and DsRed monomer fusion (pET32a); label: CyDye5-dUTP incorporated in the synthesized complementary strand; 3' TTTTT single-stranded linker to array surface; dsDNA, one strand shown.
T1 sequence: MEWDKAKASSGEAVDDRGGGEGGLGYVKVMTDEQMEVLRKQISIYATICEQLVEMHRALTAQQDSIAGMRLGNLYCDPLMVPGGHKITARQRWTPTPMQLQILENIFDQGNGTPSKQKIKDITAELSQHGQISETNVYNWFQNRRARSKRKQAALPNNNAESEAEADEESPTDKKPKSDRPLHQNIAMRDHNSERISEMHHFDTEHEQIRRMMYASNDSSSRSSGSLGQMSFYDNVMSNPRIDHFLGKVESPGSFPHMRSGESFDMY
In short: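 The binding signal is fluorescence intensity per array feature (arbitrary units). Readings came from an Axon 4000B scanner after a washed, 2% BSA-blocked, double-stranded custom Agilent array had been incubated for 1 h at 25 °C with 200 nM protein and 50 µM zinc acetate. The protein was a Ni–NTA-purified transcription factor fused N-terminally to polyhistidine and DsRed, expressed in E. coli BL21-CodonPlus.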

| Sequence | binding signal |
| --- | --- |
| ACAATCTTATAGCTAATTTATTATATATGTTAGCTTTAAGCGGAGTCACCTAGTGCAG | 4320 fluorescence intensity (a.u.) |
| ATTAGATTGACTATAGATGAATTGAAGACAGTAGTGGGCTCGGAGTCACCTAGTGCAG | 49500 fluorescence intensity (a.u.) |
| GTCATCATTGATTGATATGATTTTGTATGTGTGAGCAATGCGGAGTCACCTAGTGCAG | 59400 fluorescence intensity (a.u.) |
| CATGACATACAATTTATCAGATCCAATTTTAGGATTATTCCGGAGTCACCTAGTGCAG | 10900 fluorescence intensity (a.u.) |
| CGTAGATTTGACCGAACAAATTGTACAGTAATGTACTAGGCGGAGTCACCTAGTGCAG | 20100 fluorescence intensity (a.u.) |
| GACTTGTAATTTGTAGCAGTGGTAAGAAATAAATCTGACCCGGAGTCACCTAGTGCAG | 3900 fluorescence intensity (a.u.) |
| AGCCATGCATCAACACGTAATTAAGTACTAGTTGACAGTGCGGAGTCACCTAGTGCAG | 4190 fluorescence intensity (a.u.) |
| TATAATTTAAATTCAAATTTGAATCGGGTATGTAAACTTTCGGAGTCACCTAGTGCAG | 15500 fluorescence intensity (a.u.) |
| ACACACAGCGGCAAAATTGACACATTACACATCAGGAATCCGGAGTCACCTAGTGCAG | 5060 fluorescence intensity (a.u.) |
| TGAGCTATTAGATTGGTTATAGATGAATTGAAGTTAGTAGCGGAGTCACCTAGTGCAG | 14100 fluorescence intensity (a.u.) |
| ACTCAGTATACACTAATTAGCAATTATTACCGAAATTGTACGGAGTCACCTAGTGCAG | 23400 fluorescence intensity (a.u.) |
| TTCTAATAATTTGATATTAGGTCATTCCCTAATATTCGTGCGGAGTCACCTAGTGCAG | 25000 fluorescence intensity (a.u.) |
| TAGTAGATTGATTTCCTTAACCGAATATAGCAGGAATCCGCGGAGTCACCTAGTGCAG | 52900 fluorescence intensity (a.u.) |
| TTGTATTTGTTAATGGAATGCTGATTGGTGCACAGCAAACCGGAGTCACCTAGTGCAG | 29900 fluorescence intensity (a.u.) |
| CAGCCCTTAATTGAATTTGGCCCAGCTAGTTCCCGGGCCCCGGAGTCACCTAGTGCAG | 30600 fluorescence intensity (a.u.) |
| CCTGATTAATTGGGTCGTCGTTCCATTCCCAGCCGATCGACGGAGTCACCTAGTGCAG | 65200 fluorescence intensity (a.u.) |
| TTAATTGATTGATTGATTGATTAATCCGTTGTGAATCTAACGGAGTCACCTAGTGCAG | 61500 fluorescence intensity (a.u.) |
| GCCTGCATTCATTTCCCTAATCAATCGGCTCGGATAATGTCGGAGTCACCTAGTGCAG | 4450 fluorescence intensity (a.u.) |
| AGGATTGTTTCTGATGATTTGGGCCCGGAAAGACATAAGGCGGAGTCACCTAGTGCAG | 7510 fluorescence intensity (a.u.) |
| TAACGGATTGATACATCTGGTTACAAATGTGCACTACATACGGAGTCACCTAGTGCAG | 3880 fluorescence intensity (a.u.) |
| GTTCGATTGAGATAGCTCTTAACATCAGTGACTTCTAGCCCGGAGTCACCTAGTGCAG | 3800 fluorescence intensity (a.u.) |

| Sequence | binding signal |
| --- | --- |
| ATTGATTTGAATTCCAAATTTGTAATGATGTTGATCACCTCGGAGTCACCTAGTGCAG | 39400 fluorescence intensity (a.u.) |
| GCTACAATAATTAATCAATTAATTAAATTAAATTAAGTGGCGGAGTCACCTAGTGCAG | 55300 fluorescence intensity (a.u.) |
| GTTAATTTTGTTTAATTAATGGTGGAAGCAGCCATCATCACGGAGTCACCTAGTGCAG | 38200 fluorescence intensity (a.u.) |
| CTATATCTTGATGCTTTGTTGATTAGTACCATGGATTGGCCGGAGTCACCTAGTGCAG | 6900 fluorescence intensity (a.u.) |
| CAAGAAATGACTTAATTAGAAAACCTCTTTGGAGCACCCACGGAGTCACCTAGTGCAG | 11000 fluorescence intensity (a.u.) |
| ATTGGACCTGAACACTGCTAATTAATTGGTATAAGTCATCCGGAGTCACCTAGTGCAG | 8360 fluorescence intensity (a.u.) |
| CACAATTTAATATGGTTATAATTGTAATCTCACATATCCTCGGAGTCACCTAGTGCAG | 7610 fluorescence intensity (a.u.) |
| TACCATGATTGGGCTGCAACTAAATTGACAGGTCAGCCATCGGAGTCACCTAGTGCAG | 60400 fluorescence intensity (a.u.) |
| AGGTGGCCCCATTAATTGATGATGAAATGCAAACCTAAATCGGAGTCACCTAGTGCAG | 9480 fluorescence intensity (a.u.) |
| TCAGTAACATTATTGGTTAAATTTTAAATTTTGAATAGGCCGGAGTCACCTAGTGCAG | 5870 fluorescence intensity (a.u.) |
| ATTGATTTACGGGATTGAAGTTAGTATAATTACATGTAAGCGGAGTCACCTAGTGCAG | 53600 fluorescence intensity (a.u.) |
| TAGGATTTGACCATAGTAAATTAATTTGGAGGAATTGTTTCGGAGTCACCTAGTGCAG | 3990 fluorescence intensity (a.u.) |
| ATGGGTGATTAATCCTAGAATAATGTATCTAGACAGAATCCGGAGTCACCTAGTGCAG | 4120 fluorescence intensity (a.u.) |
| TTCGAATCTCTGATTGGGAGTTCAGGTCAGAGACGTTCAGCGGAGTCACCTAGTGCAG | 14700 fluorescence intensity (a.u.) |
| GTTTAGGACCTTTGATTTGTTGGTGACAGAACCCAAGGCGCGGAGTCACCTAGTGCAG | 6360 fluorescence intensity (a.u.) |
| GTACATGAATTTTGATTAATTGCTAATTTTACATATGGATCGGAGTCACCTAGTGCAG | 26000 fluorescence intensity (a.u.) |
| GAATGATTGTGGATGATGAAATAAATACTGCTCTTGTCAGCGGAGTCACCTAGTGCAG | 33400 fluorescence intensity (a.u.) |
| GCTAATTAATCTATTATTGATTTAGATGTATCGACCAGTTCGGAGTCACCTAGTGCAG | 53500 fluorescence intensity (a.u.) |
| GCTAAATTCCTATCAAATTCAAGTTTAACACATTACTGCGCGGAGTCACCTAGTGCAG | 13100 fluorescence intensity (a.u.) |
| ATTAATAATGTATAATTTATTTTAGTGGTATTAATGTTGTCGGAGTCACCTAGTGCAG | 22400 fluorescence intensity (a.u.) |
| AGTCAATCAGTCAATCTGGACCGTCCACGGCAGAAGAAGTCGGAGTCACCTAGTGCAG | 30700 fluorescence intensity (a.u.) |
